An excerpt weighted towards active compounds, which were near 3.1% of everything screened.
TexasRed fluor: alters Texas Red total fluorescence, flagging assay interference; hit rate 0.29% among 280,000; Potency, µM (titrated, usually from 106 µM), for inactives: at the highest dose fluorescence change, negative = quenching; TRb/SRC2 Texas Red total fluorescence interference; AID 1479; active = well fitted curve in either direction with a large enough effect; inconclusive = small, poorly fitted or top-dose-only effect
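Flags fluorescent or light-absorbing compounds by total fluorescence, S + 2P, at 555 nm excitation and 632 nm emission. Mixture: 20 nM Texas Red SRC2 peptide, 0.6 uM human TRb LBD, 1 uM T3, 5% DMSO; compound exposure 5 h at ambient temperature.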
TRb-SRC2 inh: TRbeta-SRC2 interaction inhibition. P10828. TRbeta-SRC2 peptide binding, fluorescence polarization; receptor liganded with 1 µM T3. Potency, µM (doses to about 106 µM), without a hit: at the highest dose activity change, negative = inhibition, most hits filed as inhibitors. hit rate 0.065% among 280,000;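 also: plate controls were bound peptide for no effect and peptide without receptor for full effect; nearly all actives have a fitted effect of over 50% in size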
Target sequence (P10828 whole entry, looked up): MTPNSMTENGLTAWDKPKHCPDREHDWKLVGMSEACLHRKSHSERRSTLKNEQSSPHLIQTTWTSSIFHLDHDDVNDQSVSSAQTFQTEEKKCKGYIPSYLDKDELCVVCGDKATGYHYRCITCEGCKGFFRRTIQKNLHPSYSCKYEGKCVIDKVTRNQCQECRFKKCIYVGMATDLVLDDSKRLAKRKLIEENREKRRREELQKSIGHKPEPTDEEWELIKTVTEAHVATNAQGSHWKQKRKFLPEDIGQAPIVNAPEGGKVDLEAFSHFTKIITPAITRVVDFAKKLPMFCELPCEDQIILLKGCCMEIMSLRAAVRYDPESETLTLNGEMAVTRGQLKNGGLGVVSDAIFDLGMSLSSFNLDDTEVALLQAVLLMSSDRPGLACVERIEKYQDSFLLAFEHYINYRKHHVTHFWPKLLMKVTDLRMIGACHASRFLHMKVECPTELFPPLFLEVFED
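Decrease in fluorescence polarization of 20 nM Texas Red SRC2 coactivator peptide flagged inhibition of its binding to 0.6 uM TRb LBD; 1 uM T3 included, incubation 5 hr, ex 555/em 632 nm.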
Tau FP inhib: inhibitors of human tau fibril formation. K18 P301L tau heparin fibrillization, Alexa594 FP, 6 h. hit rate 0.39% among 280,000. Potency, µM (top dose mostly 57.7 µM), for inactives: at the top dose activity, negative = inhibition, actives largely listed as inhibitors. P10636. AID 1468; also: nearly all actives have a fitted effect of over 55% in size
Target sequence (P10636 561-689 P618L limits assumed): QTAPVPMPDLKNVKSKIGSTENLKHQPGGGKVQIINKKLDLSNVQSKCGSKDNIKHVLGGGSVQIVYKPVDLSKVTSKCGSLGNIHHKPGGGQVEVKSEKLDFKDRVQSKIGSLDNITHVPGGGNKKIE
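Heparin (20 uM) drove fibril formation of recombinant tau K18 P301L, 15 uM unlabeled with 0.24 uM Alexa 594 label, for 6 hr at 37 C in 100 mM sodium acetate pH 7. Fluorescence polarization (555/632 nm) read 1 hr after 30 uM ThT.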
Tau ThT inhib: inhibitors of human tau fibril formation, thioflavin T binding. P10636. recombinant tau K18 P301L, heparin-induced fibrillization, ThT fluorescence. Potency, µM (top dose mostly 57.4 µM), for inactives: at the highest dose activity, negative = inhibition, hits mostly inhibitors. hit rate 2.1% among 270,000; also: nearly all actives have a fitted effect of over 55% in size
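Heparin-induced fibrillization of the P301L-mutant K18 repeat-domain fragment of human tau was followed by ThT binding in quantitative high-throughput format.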
Tau fluor cs: counter-screen for tau fibril formation inhibitors. tau K18 P301L Alexa594 fluorescence, heparin fibrillization. hit rate 0.93% among 280,000. AID 1463. Potency, µM (series often up to 57.7 µM), for the others: at the top dose activity change, negative = decrease; also: nearly all actives have a fitted effect of over 55% in size
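Human tau K18 P301L (15 uM unlabeled, 0.24 uM Alexa 594-labeled) in 100 mM sodium acetate pH 7 with 20 uM heparin, 6 hr at 37 C. ThT 30 uM added, 1 hr ambient; Alexa 594 FP and total fluorescence read at 555/632 nm.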
* marks the source's active call; other numbers are inactive results; ? = inconclusive; / = not tested or not shown; [ ] = dose if it differs, or a comment. Unless noted, calls follow the shape of the dose curve; as a rule, active = well fitted curve in the direction sought with a large enough effect; inconclusive = small, poorly fitted or top-dose-only effect, or another doubt; inactive = no such curve, though single readings can be large; an effect the other way counts as inactive or inconclusive. Unless noted, % is scaled to controls: 0 for no effect and ±100 for the full control effect; potency is read from the fitted curve at half-maximal effect.

SMILES	TexasRed fluor	TRb-SRC2 inh	Tau FP inhib	Tau ThT inhib	Tau fluor cs
CC1=NN(c2ccccc2)C(=O)/C1=C\C=C1\N(C)c2ccccc2C1(C)C	-6%	-5%	1%	1.6µM*	?
Cc1ccc(S(=O)(=O)Nc2cc3c(cc2N2CCOCC2)n(C)c(=O)n3C)c(C)c1	-1%	-1%	-10%	-10%	-15%
CCN(CC)S(=O)(=O)c1cccc(NC(=O)C2SC(=Nc3ccc(C)cc3C)C(C(=O)NC(C)COC)=C2N)c1 (stereo unspecified)	0%	-13%	0%	-14%	25µM*[quencher]
CCCc1cc(=O)[nH]c(SCC(=O)Nc2ccc([N+](=O)[O-])cc2C#N)n1	-1%	1%	5%	14µM*	?
CCCCC(=O)Nc1nc(C)c(-c2csc(Nc3cc(OC)ccc3OC)n2)s1	-7%	-11%	?	?	16µM*[quencher]
O=C(COC(=O)c1ccc(O)cc1)Nc1cccc(S(=O)(=O)NC2=NCCCCC2)c1	3%	3%	-11%	-9%	-18%
Cc1cc(C)c2cc3c(N)c(C(=O)N4CCOCC4)sc3nc2c1	-3%	4%	0%	22µM*	?
COc1ccc(N=C2S/C(=C\c3ccc(N4CCOCC4)o3)C(=O)N2CCc2c[nH]c3ccccc23)cc1	-3%	0%	6%	14µM*	?
N#Cc1cc2ccccc2nc1SCc1ccccn1	0%	-7%	-7%	16µM*	-28%
CCOC(=O)c1c(N)sc2c(OC)c(Br)ccc12	0%	-10%	6%	?	25µM*[quencher]
CC(C)=CCC[C@@H](C)[C@H]1CC[C@@]2(C)C3=C(CC[C@]12C)[C@@]1(C)CC[C@H](O)C(C)(C)[C@@H]1CC3	2%[201 µM]	-3%[201 µM]	/	/	/
CC(=O)[C@@H]1[C@@H]2C(=O)N(C3CCCCC3)C(=O)[C@@H]2C2c3ccccc3C=CN21 (stereo partly specified)	-3%	-12%	-15%	?	-18%
O=c1cc(C23CC4CC(CC(C4)C2)C3)[nH][nH]1	5%	25µM*	-5%	?	-3%
COc1cc(/C=N/NC(=O)c2sc3nc(C)cc(C)c3c2N)ccc1O	-6%	0%	20%	?	-19%
Cc1ccc2nc(SCC(=O)Nc3ccc4c(c3)CCC4)[nH]c2c1	-1%	0%	2%	?	6%
Cc1ccc(NS(=O)(=O)c2cc(NC(=O)C(C)Oc3ccccc3)ccc2C)c(C)c1 (stereo unspecified)	-1%	-2%	5%	7%	1%
CCOC(=O)c1ccc(NC(=O)c2c(NCc3cccs3)sc3c2CCCCC3)cc1	?	-14%	?	22µM*	-26%
COc1ccc(-n2c(O)c(C=Nc3ccccc3)c3ccccc3c2=O)cc1	-4%	2%	-6%	-5%	-11%
Cn1c(O)c(/C=C2\C=Nc3ccccc32)sc1=Nc1ccc(C(=O)O)cc1	-5%	4%	9%	/	-26%
COc1ccc(C(=O)Nc2nc(-c3cccs3)cs2)cc1	0%	10%	?	?	?
Cc1c(C(=O)O)cccc1-n1c(C)cc(/C=N/Nc2ccc([N+](=O)[O-])cn2)c1C	-7%	-1%	5%	13µM*	?
Nc1nc(NCC2CCC(CNS(=O)(=O)c3cccc4ccccc34)CC2)nc2ccccc12 (stereo unspecified)	-3%	-9%	?	-9%	?
Cn1c(=O)c2c(nc(N3CCN(c4ccc([N+](=O)[O-])cc4)CC3)n2C)n(C)c1=O	1%	0%	-3%	?	-11%
CC(C)N1C(=O)/C(=C\c2nc3ccccc3c(=O)[nH]2)c2ccccc21	-2%	6%	15%	28µM*	?
CC(C)NC(=O)NC(=O)COC(=O)c1cc[n+]([O-])cc1	0%	-5%	-6%	4%	2%
SMILES	TexasRed fluor	TRb-SRC2 inh	Tau FP inhib	Tau ThT inhib	Tau fluor cs
COc1ccc(Cl)cc1NC(=O)c1c(NCc2ccc(C)o2)sc2c1CCCCC2	-2%	0%	-12%	?	-21%
CN(C)CCNC(=O)C1CCN(c2ncnc3c2nc2n3CCCCC2)CC1	25µM*[quencher]	-10%	-1%	9%	8%
C=CCN(c1ccccc1OC)S(=O)(=O)c1cccc(C(=O)OCC(=O)c2c[nH]c3ccccc23)c1	-1%	7%	16µM*	5%	?
Cc1cc(N2CCC(C)CC2)nc2ccc(NC(=O)/C=C/c3cccc(Cl)c3)cc12	9%	17%	24%	6.3µM*	14µM*[quencher]
CN(C)S(=O)(=O)c1cccc(NC(=S)N/N=C/c2ccc(O)c(O)c2O)c1	-6%	3%	7.1µM*	3.2µM*	13µM*[quencher]
Cc1ccc(NC(=S)Nc2ccc(C(C)C)cc2)cc1S(=O)(=O)N1CCCCCC1	-3%	-7%	13µM*	-15%	7.9µM*[quencher]
O=C1COc2ccc(-c3cc(-c4ccccc4)c4c(n3)-c3ccccc3OC4)cc2N1	3%	6%	-9%	7%	-14%
O=C(c1ccc(F)cc1)N1CCN(CCc2ccncc2)CC1	-18%	7%	4%	-7%	3%
NC(=O)[C@@H]1CCCNc2c(I)cc([N+](=O)[O-])cc2C(=O)N[C@@H](CO)C(=O)NCC(=O)N1	-1%	9%	1%	-10%	-5%
O=c1cc(-c2ccc(Cl)c(Cl)c2)[nH][nH]1	-4%	-14%	?	3.2µM*	?
COc1ccc(N2CSC3=C(C#N)C(c4ccc(OC)c(OC)c4)CC(=O)N3C2)c(OC)c1 (stereo unspecified)	2%	1%	16µM*	7.9µM*	?
CN(C)c1ccc(/C=C/c2cc[n+](C)cc2)cc1	45µM*[fluorescent]	?	?	4µM*	14µM*[fluorescent]
CCC(=O)OCCc1ccccc1	-2%[201 µM]	6%[201 µM]	/	/	/
NS(=O)(=O)c1ccc(-c2ccc(/C=N/NC(=O)c3ccc([N+](=O)[O-])cc3)o2)cc1	-3%	2%	3%	?	-22%
Cc1ccc(CNC(=O)CN2C(=O)COc3ccc(S(=O)(=O)Nc4ccccc4)cc32)cc1	-3%	-1%	-10%	8%	?
CCCCCSc1nc2sc3c(c2c(=O)n1-c1ccc(OC)cc1)CCN(C(C)=O)C3	22µM*[quencher]	?	-8%	?	-19%
Cc1cc2n(n1)C(c1c[nH]c3ccccc13)Nc1ccccc1-2 (stereo unspecified)	-2%	-4%	28µM*	?	25µM*[quencher]
N#CC1CC(c2ccc([N+](=O)[O-])cc2)=NN1c1ccc([N+](=O)[O-])cc1 (stereo unspecified)	1%	1%	13%	3.2µM*	?
CC1(OC(=O)c2ccc(Cl)nc2)C(=O)C=C2C=C(c3ccc(C#N)cc3)OC=C2C1=O (stereo unspecified)	-1%	6%	?	25µM*	?
CN1/C(=C\C(=O)Nc2ccc(F)cc2)C(C)(C)c2ccccc21	-11%	4%	10%	?	10µM*[quencher]
COc1ccc(NC(=O)N2CCN(c3ccc([N+](=O)[O-])cc3)CC2)cc1OC	4%	-10%	-4%	8.9µM*	-23%
CC(C)(C)NC(=S)N/N=C\c1ccc(-c2ccc([N+](=O)[O-])cc2)o1	-3%	-2%	12%	7.1µM*	?

Screening data (PubChem)
